# The sample as a whole holds a higher share of hits than the screen did.
# mHTT-CaM PPI inh – disrupts binding of mutant huntingtin to calmodulin. AID 1671202. inhibition, % at 15 µM. P42858. AlphaScreen His-mHTT/GST-CaM binding, luminescence. 3.6% of 190,000 active;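 also: 0% = both proteins with DMSO and 100% = one protein alone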
# Target sequence (P42858 whole entry, looked up, stated change not applied): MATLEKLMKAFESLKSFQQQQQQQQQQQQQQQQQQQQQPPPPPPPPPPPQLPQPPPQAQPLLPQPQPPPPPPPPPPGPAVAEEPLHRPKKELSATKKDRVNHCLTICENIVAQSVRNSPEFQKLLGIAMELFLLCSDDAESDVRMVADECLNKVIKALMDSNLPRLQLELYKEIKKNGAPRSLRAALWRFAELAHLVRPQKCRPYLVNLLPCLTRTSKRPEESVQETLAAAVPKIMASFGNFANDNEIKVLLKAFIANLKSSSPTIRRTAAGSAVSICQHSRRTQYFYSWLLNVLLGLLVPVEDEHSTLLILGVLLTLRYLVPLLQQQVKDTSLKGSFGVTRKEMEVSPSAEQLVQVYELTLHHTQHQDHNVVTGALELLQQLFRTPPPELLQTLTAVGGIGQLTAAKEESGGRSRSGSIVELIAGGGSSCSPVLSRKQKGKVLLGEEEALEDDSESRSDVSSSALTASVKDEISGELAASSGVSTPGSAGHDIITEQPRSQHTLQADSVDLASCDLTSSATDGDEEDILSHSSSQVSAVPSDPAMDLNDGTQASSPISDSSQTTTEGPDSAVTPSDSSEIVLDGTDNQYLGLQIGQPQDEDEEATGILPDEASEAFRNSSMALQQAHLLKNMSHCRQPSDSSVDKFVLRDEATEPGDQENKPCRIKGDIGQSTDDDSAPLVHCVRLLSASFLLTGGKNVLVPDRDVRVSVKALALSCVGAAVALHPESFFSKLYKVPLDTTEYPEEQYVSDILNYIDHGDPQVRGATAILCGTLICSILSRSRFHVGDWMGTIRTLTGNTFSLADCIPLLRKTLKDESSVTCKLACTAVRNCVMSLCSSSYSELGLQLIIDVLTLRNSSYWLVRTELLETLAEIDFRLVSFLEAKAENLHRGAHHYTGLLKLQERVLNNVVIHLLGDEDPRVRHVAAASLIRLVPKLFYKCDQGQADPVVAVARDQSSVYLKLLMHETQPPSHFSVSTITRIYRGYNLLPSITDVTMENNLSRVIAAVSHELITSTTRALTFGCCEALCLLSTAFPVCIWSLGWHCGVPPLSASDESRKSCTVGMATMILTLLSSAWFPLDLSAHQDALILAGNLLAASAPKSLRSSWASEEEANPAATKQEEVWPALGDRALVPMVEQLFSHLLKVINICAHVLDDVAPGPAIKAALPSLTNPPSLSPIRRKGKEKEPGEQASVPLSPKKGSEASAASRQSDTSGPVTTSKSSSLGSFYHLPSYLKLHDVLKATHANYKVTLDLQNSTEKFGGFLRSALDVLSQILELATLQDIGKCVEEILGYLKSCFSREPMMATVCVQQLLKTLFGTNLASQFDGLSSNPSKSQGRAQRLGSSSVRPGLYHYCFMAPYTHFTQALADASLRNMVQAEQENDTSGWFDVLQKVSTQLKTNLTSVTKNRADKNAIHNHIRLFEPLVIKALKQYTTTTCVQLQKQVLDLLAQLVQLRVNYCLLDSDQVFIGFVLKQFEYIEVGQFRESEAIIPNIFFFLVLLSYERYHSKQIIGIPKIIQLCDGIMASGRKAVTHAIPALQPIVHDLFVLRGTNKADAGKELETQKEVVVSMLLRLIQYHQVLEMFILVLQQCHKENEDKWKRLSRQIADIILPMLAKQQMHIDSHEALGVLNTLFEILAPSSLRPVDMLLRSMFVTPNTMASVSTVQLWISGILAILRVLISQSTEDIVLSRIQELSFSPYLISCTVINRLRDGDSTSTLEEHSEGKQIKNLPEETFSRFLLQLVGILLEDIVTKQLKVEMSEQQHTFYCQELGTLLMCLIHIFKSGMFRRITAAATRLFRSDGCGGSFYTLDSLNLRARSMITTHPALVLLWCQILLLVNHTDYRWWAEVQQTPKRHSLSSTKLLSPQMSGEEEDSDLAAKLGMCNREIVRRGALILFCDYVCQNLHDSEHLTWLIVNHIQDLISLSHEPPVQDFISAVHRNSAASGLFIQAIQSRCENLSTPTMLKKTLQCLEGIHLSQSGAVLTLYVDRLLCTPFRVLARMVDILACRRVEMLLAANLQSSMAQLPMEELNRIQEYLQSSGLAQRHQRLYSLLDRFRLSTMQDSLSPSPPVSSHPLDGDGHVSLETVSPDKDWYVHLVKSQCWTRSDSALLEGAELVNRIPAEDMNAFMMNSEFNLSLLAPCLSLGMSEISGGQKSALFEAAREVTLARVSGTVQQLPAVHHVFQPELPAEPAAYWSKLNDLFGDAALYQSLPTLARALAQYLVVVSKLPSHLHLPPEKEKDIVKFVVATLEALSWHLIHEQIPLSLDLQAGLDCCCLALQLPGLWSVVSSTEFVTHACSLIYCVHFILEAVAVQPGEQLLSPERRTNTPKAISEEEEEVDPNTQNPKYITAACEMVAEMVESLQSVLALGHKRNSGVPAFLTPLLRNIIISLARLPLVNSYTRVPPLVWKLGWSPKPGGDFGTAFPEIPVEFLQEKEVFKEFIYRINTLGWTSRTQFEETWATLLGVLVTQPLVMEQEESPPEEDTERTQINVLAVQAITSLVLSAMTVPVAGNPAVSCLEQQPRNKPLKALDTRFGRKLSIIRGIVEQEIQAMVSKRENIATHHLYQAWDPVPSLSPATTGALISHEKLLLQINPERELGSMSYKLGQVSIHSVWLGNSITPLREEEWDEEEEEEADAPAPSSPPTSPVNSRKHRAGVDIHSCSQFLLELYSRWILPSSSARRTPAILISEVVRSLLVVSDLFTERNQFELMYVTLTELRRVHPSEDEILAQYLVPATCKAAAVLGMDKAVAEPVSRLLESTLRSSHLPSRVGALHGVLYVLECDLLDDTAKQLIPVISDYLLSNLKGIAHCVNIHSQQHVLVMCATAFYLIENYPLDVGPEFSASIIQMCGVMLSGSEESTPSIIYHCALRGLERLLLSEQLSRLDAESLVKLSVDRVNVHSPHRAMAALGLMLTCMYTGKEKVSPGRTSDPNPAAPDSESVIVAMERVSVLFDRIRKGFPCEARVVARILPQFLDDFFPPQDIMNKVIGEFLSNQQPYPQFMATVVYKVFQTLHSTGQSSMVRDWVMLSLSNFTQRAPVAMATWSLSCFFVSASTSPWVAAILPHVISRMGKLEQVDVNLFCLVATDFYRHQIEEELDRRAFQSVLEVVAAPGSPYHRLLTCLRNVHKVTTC
# Pf apPOL inh – Pf-apPOL DNA polymerase inhibition; Recombinant Pf-apPOL, molecular beacon fluorescence, 1.5 h; inhibition, % at 10 µM; 0.25% of 210,000 active; AID 1794808
# Starred values were filed as active, the others as inactive; x = no result given; ! = not confirmed by another sample. Rule as the data show it: active = inhibition above about 50%; inactive = the rest.
SMILES,mHTT-CaM PPI inh,Pf apPOL inh
Cc1ccc(-c2cc(-c3ccc(F)cc3)c(C#N)c(N)n2)o1,88*,-4
O=C1NC(=Nc2ccccc2Cl)S/C1=C/c1ccccc1F,66*,-2
COc1ccc(OC)c(C2C=C(c3cccc(Br)c3)Nc3nnnn32)c1 (centres undefined),56*,9
O=C(c1ccc(Br)cc1)N1CCN(c2ccc([N+](=O)[O-])cc2Cl)CC1,25,0
O=C(COc1ccccc1[N+](=O)[O-])Nc1cc(C(=O)O)cc(C(=O)O)c1,-6,1
COc1ccc(OCC(=O)NCCc2ccccc2)cc1,-7,-1
CC1CCN(C2=NC(=O)/C(=C/c3ccc(Br)cc3)S2)CC1,0,-2
COc1cc(OC)c(OC)cc1CNc1ccc([N+](=O)[O-])cc1C,4,-10
COc1ccc(S(=O)(=O)NCCC2CCN(C(=O)c3ccccc3)CC2)cc1,28,1
O=C(OCn1nnc2ccccc2c1=O)c1ccc(F)c(F)c1,-11,5
CC(=O)N1CCCC(c2ccnc(Nc3cccc(C)c3)n2)C1 (centres undefined),11,-7
O=C(Nc1nccs1)c1ccc2nc(-c3ccco3)c(-c3ccco3)nc2c1,93*,2
CCOc1cc(C2NC(=O)NC(C)=C2C(=O)Nc2ccc(OC)cc2OC)ccc1O (centres undefined),1,-1
Cc1ccc(NC(=O)c2cccc(S(=O)(=O)Nc3cccc(C(=O)O)c3)c2)cc1,-3,-7
NCCC1CCCCCC(=O)N1 (centres undefined),0,-1
O=C1C2CC=CCC2C(=O)N1c1ccc(NC2CCCc3ccccc32)c([N+](=O)[O-])c1 (centres undefined),47,-22
Cc1cccc(NC(=O)c2cccs2)n1,x,0
Cc1cc(C2CCCN2C(=O)Nc2ccccc2Cl)no1 (centres undefined),-8,-1
COc1cc(C2CC(=O)Nc3cc(C)c(C)cc32)cc(Br)c1OC (centres undefined),98*,-8
CCOc1ccc(-n2ccnc(NC(=O)c3cccc(C)c3)c2=O)cc1,8,4
Cc1ccc(C2Nc3ccccc3NC3=C2C(=O)CC(c2ccccc2F)C3)cc1 (centres undefined),39,-4
O=S(=O)(c1ccccc1)c1ccccc1C(O)c1ccccc1 (centres undefined),-8,1
Cc1cccc(CN2CCN(C3CCN(C(=O)Nc4ccc(C)c(Cl)c4)CC3)C2=O)c1,0,2
O=C(Nc1cccc(-c2ccc(N3CCCC3)nn2)c1)c1cc(-c2cccs2)[nH]n1,99*,1
COc1cc(C2=N/C(=C\c3ccccc3C(F)(F)F)C(=O)O2)cc(OC)c1OC,-3,-2
SMILES,mHTT-CaM PPI inh,Pf apPOL inh
CC(=O)N1CCc2ccccc2C1C(=O)N1CCN(c2ccc(C)cc2)CC1 (centres undefined),44,-1
O=C(NCCn1ccc2ccccc21)C1(c2ccc(Cl)cc2)CCCC1,83*,8
Cc1sc2cc(C(=O)N3CCOCC3)[nH]c2c1CN1CCOCC1,100*,0
Cc1nnc(-c2nnc(NCc3cccc(F)c3)c3ccccc23)o1,42,-20
Cc1ccc(C(=O)N2CCc3cn(C)c4cccc(c34)C2)cc1C,79*,-3
CNC(=O)c1cc(NC(=O)C2CCC2)cc2nc(C)ccc12,5,10
CC(C)Oc1ccc(Br)cc1/C=C(\C#N)c1nn(CCO)c(N)c1C#N,54*,-4
Cc1ccc(NCCNC(=O)c2c[nH]c3ccccc23)nn1,-11,-14
Cn1ccc2c(-c3ccc(F)cc3F)cc3c(c21)C1CCC3O1 (centres undefined),12,12
COc1ccc(N2CCN(CC(O)COc3ccccc3C(C)(C)C)CC2)cc1 (centres undefined),71*,2
O=C(NCc1cccc(F)c1)c1cccc(C2CCCN(C(=O)Nc3ccccc3)C2)c1 (centres undefined),12,-2
Cc1ccc(S(=O)(=O)N2CCC(c3nc4cccnc4n3C)C2)cc1 (centres undefined),1,-3
COc1ccc(Cl)cc1NC(=O)C1CCN(c2nccc(C)n2)CC1,-8,0
COc1ccc(CNC(=O)C2CCCN(c3nnc4cccc(C)n34)C2)cc1OC (centres undefined),8,-5
O=C(c1cc2nc(-c3ccc4c(c3)OCO4)cc(C(F)(F)F)n2n1)N1CCc2ccccc2C1,-11,4
Cc1nc(SCC(=O)c2ccccc2)c(C#N)c(C)c1Cl,-3,-6
CCOc1ccccc1NC(=O)N1CC2CCCN2c2ccccc21 (centres undefined),80*,1
O=C1S/C(=C\c2ccccc2F)C(=O)N1CNc1cccc(F)c1,-4,0
Cc1ccc(NC(=O)/C(C#N)=C/c2cc(C)n(-c3cccnc3)c2C)cc1C,52*,-8
COc1ccc(-c2ccc(/C=C3\SC(=N)NC3=O)o2)c([N+](=O)[O-])c1,59*,1
CC(NC(=O)CC(C(=O)N1CCc2ccccc21)n1ccnc1)C12CC3CC(CC(C3)C1)C2 (centres undefined),59*,-4
CCOc1ccc(C2=C/C(=C/c3cc(OC)c(OC)c(OC)c3)C(=O)O2)cc1,8,0
O=C(O)[C@@H]1CSC2(CCCCC2)N1,-1,x
CC(=O)N(c1ccc2oc3c(c2c1)CCCC3)S(=O)(=O)c1cccc([N+](=O)[O-])c1,9,9
CCN(CC)C(=O)Cn1cc(/C=C2\C(=O)NC(=O)N(c3cccc(C)c3C)C2=O)c2ccccc21,56*,-5
SMILES,mHTT-CaM PPI inh,Pf apPOL inh
CCc1nnc(SCC(=O)Nc2cccc(C(F)(F)F)c2)nc1CC,-5,-1
CC(=O)c1ccc2c3c([nH]c2c1)CCCC3,0,-6
COc1cccc(CNC(=O)c2cnn3c(C)c(Cc4cccc(Cl)c4)c(C)nc23)c1,48,-10
O=C(Nc1ccc(Br)cc1)C1CCN(c2cc(N3CCCC3)ncn2)CC1,21,-7
CCN1c2cc(C)ccc2-n2cccc2C12CCN(C(=O)NCC(=O)OC)CC2,76*,-2
COc1ccc(NCc2ccc([N+](=O)[O-])s2)cc1OC,65*,4
Cc1nc(CCNC(=O)C2CCN(C(=O)c3ccc(Br)o3)CC2)cs1,-3,-2
COc1ccc(-c2nnn(CC(=O)Nc3ccc(OC(F)(F)Cl)cc3)n2)cc1,2,-3
COc1ccc(C2CC(O)(c3ccccc3)Oc3c(C)ccc(C)c32)cc1 (centres undefined),46,-6
Fc1cccc(Cl)c1C1Nc2cccc3cccc(c23)N1,49,x
CNc1ccc(C(=O)Nc2nc(C(C)(C)C)cs2)cc1[N+](=O)[O-],7,-11
O=C(O)c1cccc(S(=O)(=O)N2CCCCCC2)c1,-15,-3
Fc1cccc2c1NC(c1ccc(Cl)cc1)C1CC=CC21 (centres undefined),59*,2
O=C1OCCN1C(=O)[C@H]1[C@H](c2ccc([N+](=O)[O-])cc2)C(c2cccc(Cl)c2)=NN1c1ccc(Br)cc1,44,1
COc1cc(/C=C2\Sc3ccccc3C2=O)cc2sc(=O)oc12,13,0
CN(C)CCN1C(=O)C(O)=C(C(=O)c2ccco2)C1c1ccncc1 (centres undefined),3,-13
COc1cc(O)c(C(CCN2CCN(c3ccccc3)CC2)c2cc(OC)c(OC)c(OC)c2)c(OC)c1 (centres undefined),100*,-5

# Screening results: PubChem, University of Kansas High Throughput Screening Laboratory
